Potency data for 27 molecules are collected here from PubChem BioAssay (Tox21).

Records with an inconclusive call do not appear. Calls of active or inactive are those of the source. Unless noted, calls follow the shape of the dose curve; as a rule, active = well fitted curve in the direction sought with a large enough effect in the repeat runs; inconclusive = weak or mixed curves; inactive = no such curve, though single readings can be large; an effect the other way counts as inactive or inconclusive.

Experiment [1] has as its target Acetylcholinesterase (Homo sapiens) (UniProt P22303). As to the kind of experiment: Acetylcholinesterase (AChE) small molecule antagonists: enzyme-based qHTS assay (AID 1347397; calls by dose curve; also: nearly all actives have a fitted effect of over 55% in size). Conditions: Potency: AChE enzyme activity inhibition. Summed up: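 Absorbance-based detection of thiocholine with DTNB served as the read-out. Recombinant human AChE was exposed to compound for 30 min at RT before a 10 min RT incubation with acetylthiocholine.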
In general terms: In qHTS, concentration-response curves come from the screen itself.

Experiment [2] has the same target. As to the kind of experiment: Acetylcholinesterase (AChE) small molecule antagonists: enzyme-based qHTS assay with human liver microsomes (AID 1347399; calls by dose curve; also: nearly all actives have a fitted effect of over 60% in size; also: potency is read from the fitted curve at half-maximal effect). As to conditions: Potency: qHTS inhibition. In outline:
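Recombinant human AChE (50 mU/mL in the enzyme mix) and human liver microsomes (0.25 mg/mL final) were preincubated with compound and NADPH (0.25 mg/mL final) for 30 min at 37 C. Acetylthiocholine/DTNB was then added; thiocholine was read colorimetrically after 10 min at room temperature.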

For experiment [3], the target named is Cytochrome P450 2D6 (Homo sapiens) (UniProt P10635). Put plainly: Cytochrome P450 Family 2 Subfamily D Member 6 (CYP2D6) small molecule antagonists: luciferase reporter qHTS assay (AID 1671196). Also: nearly all actives have a fitted effect of over 50% in size. Also: potency is read from the fitted curve at half-maximal effect. In outline: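 Each well received CYP2D6 with its proluciferin substrate and chemical, sat 10 min, then got NADPH regeneration solution for 1 h at room temperature. Luminescence in RLU served as the activity measure.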

The target in experiment [4] is Cytochrome P450 2C19 (Homo sapiens) (UniProt P33261). As to the kind of experiment: Cytochrome P450 Family 2 Subfamily C Member 19 (CYP2C19) small molecule antagonists: luciferase reporter qHTS assay (AID 1671197). Also: nearly all actives have a fitted effect of over 65% in size. Also: potency is read from the fitted curve at half-maximal effect. Summed up:
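Inhibition of CYP2C19 was scored from loss of luminescence in a P450-Glo proluciferin substrate assay, NADPH-started and run 1 h at 37C, with ketoconazole as positive control.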
(In a reporter assay the amount or activity of a reporter protein is the signal.)

The target in experiment [5] is Cytochrome P450 2C9 (Homo sapiens) (UniProt P11712). As to the kind of experiment: Cytochrome P450 Family 2 Subfamily C Member 9 (CYP2C9) small molecule antagonists: luciferase reporter qHTS assay (AID 1671198). Also: nearly all actives have a fitted effect of over 50% in size. Also: potency is read from the fitted curve at half-maximal effect. Summed up: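 Enzyme-substrate mix preincubated with compound 10 min at room temperature; reaction started with NADPH regeneration solution, 1 h 37C. Luminescent luciferin product read after 20 min detection reagent.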

Experiment [6] has as its target Cytochrome P450 1A2 (Homo sapiens) (UniProt P05177). As to the kind of experiment: Cytochrome P450 Family 1 Subfamily A Member 2 (CYP1A2) small molecule antagonists: luciferase reporter qHTS assay (AID 1671199). Also: nearly all actives have a fitted effect of over 50% in size. Also: potency is read from the fitted curve at half-maximal effect. In outline: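 Enzymatic CYP1A2 assay, human, luminescent: 10 min compound–enzyme–substrate preincubation, 1 h NADPH-dependent turnover, 20 min detection step, room temperature throughout. Reduced light indicates lower CYP1A2 activity.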

The target in experiment [7] is Voltage-gated inwardly rectifying potassium channel KCNH2 (Homo sapiens) (UniProt Q12809). Put plainly: Human Ether-a-go-go-Related Gene (hERG) channel small molecule antagonists: fluorescence cell-based qHTS assay (AID 1671200). Also: nearly all actives have a fitted effect of over 50% in size. Also: potency is read from the fitted curve at half-maximal effect. In outline:
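U2OS cells expressing the channel were plated at 1000 cells/well, incubated overnight at 37 C, then loaded with FluxOR II thallium-sensitive dye for 1 h at room temperature in the dark, with a further 10 min at room temperature before stimulation.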

Experiment [8] concerns the target Acetylcholinesterase (Homo sapiens) (UniProt P22303). As to the kind of experiment: Acetylcholinesterase (AChE) small molecule antagonists: fluorescence cell-based qHTS assay (AID 1347398; calls by dose curve; also: nearly all actives have a fitted effect of over 50% in size; also: potency is read from the fitted curve at half-maximal effect). Conditions: Potency: AChE activity. In outline: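 Fluorimetric cell-based assay: intact SH-SY5Y cells, 30 min compound preincubation at 37 C, acetylthiocholine substrate with thiol probe Thiolite Green, 40 min RT development, fluorescence 490/520 nm.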

For experiment [9], the target named is Cytochrome P450 3A4 (Homo sapiens) (UniProt P08684). Put plainly: Cytochrome P450 Family 3 Subfamily A Member 4 (CYP3A4) small molecule antagonists: luciferase reporter qHTS assay (AID 1671201). Also: nearly all actives have a fitted effect of over 50% in size. Also: potency is read from the fitted curve at half-maximal effect. Summed up:
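P450-Glo CYP3A4 system with proluciferin substrate; compounds preincubated 10 min RT with enzyme-substrate mix, then NADPH regeneration added for 1 h RT. Detection reagent 20 min, luminescence read as relative luminescence units.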

Cytochrome P450 1A2 (Homo sapiens), sequence (P05177 whole entry, looked up): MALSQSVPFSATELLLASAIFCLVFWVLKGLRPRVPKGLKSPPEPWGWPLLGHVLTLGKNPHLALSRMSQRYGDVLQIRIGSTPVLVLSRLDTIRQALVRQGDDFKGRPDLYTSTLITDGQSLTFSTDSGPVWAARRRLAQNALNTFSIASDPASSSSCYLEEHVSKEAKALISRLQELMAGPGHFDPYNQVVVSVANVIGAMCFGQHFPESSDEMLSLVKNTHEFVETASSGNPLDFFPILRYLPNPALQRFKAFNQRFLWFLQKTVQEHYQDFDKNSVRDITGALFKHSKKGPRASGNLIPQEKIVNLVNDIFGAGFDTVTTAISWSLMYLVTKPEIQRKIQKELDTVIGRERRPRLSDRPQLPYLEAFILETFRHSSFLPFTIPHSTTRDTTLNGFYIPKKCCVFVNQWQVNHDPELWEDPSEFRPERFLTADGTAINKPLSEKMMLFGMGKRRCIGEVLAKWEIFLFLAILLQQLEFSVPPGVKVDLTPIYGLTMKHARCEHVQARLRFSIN
Voltage-gated inwardly rectifying potassium channel KCNH2 (Homo sapiens), sequence (Q12809 whole entry, looked up): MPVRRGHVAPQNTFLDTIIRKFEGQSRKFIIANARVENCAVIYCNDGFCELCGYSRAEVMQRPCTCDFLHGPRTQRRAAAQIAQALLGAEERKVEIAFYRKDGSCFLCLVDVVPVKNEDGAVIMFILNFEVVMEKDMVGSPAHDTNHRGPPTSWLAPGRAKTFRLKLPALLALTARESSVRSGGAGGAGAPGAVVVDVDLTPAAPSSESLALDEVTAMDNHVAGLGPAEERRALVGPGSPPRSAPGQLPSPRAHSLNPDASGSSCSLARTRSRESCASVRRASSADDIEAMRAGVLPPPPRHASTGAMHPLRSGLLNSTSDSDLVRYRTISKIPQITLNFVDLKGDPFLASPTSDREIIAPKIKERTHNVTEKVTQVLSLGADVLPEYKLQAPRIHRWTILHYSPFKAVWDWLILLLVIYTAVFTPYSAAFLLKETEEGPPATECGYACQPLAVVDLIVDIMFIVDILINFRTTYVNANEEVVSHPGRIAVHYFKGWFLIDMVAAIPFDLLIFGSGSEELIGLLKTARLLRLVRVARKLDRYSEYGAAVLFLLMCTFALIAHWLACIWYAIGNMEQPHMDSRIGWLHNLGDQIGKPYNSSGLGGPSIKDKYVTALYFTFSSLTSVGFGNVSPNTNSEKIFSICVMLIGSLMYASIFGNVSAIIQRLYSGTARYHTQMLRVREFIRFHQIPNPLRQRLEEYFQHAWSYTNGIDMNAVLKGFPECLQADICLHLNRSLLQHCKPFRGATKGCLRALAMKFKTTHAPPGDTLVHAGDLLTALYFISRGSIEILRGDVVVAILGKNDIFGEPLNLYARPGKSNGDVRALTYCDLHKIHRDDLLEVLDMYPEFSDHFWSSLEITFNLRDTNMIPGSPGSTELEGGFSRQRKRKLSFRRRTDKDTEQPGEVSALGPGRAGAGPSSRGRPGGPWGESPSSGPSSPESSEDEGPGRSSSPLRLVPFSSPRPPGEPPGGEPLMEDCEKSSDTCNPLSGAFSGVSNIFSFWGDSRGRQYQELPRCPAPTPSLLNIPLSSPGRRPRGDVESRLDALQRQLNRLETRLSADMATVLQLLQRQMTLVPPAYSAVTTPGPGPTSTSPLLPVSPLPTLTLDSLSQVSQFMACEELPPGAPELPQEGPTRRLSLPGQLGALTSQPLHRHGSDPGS
Cytochrome P450 2C19 (Homo sapiens), sequence (P33261 whole entry, looked up): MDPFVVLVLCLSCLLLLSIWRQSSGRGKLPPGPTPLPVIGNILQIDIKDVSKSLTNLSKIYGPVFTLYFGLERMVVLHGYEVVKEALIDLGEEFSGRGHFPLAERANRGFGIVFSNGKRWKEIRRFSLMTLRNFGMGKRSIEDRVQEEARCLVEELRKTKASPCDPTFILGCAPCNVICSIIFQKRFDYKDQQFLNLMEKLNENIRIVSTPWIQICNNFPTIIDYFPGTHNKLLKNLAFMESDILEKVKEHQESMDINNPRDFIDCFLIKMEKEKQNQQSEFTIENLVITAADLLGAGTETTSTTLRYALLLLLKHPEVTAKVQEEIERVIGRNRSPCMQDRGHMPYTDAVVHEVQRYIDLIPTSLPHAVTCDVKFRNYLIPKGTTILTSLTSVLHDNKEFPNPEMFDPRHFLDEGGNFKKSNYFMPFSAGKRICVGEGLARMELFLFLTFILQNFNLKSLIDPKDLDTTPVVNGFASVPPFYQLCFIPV
Cytochrome P450 3A4 (Homo sapiens), sequence (P08684 whole entry, looked up): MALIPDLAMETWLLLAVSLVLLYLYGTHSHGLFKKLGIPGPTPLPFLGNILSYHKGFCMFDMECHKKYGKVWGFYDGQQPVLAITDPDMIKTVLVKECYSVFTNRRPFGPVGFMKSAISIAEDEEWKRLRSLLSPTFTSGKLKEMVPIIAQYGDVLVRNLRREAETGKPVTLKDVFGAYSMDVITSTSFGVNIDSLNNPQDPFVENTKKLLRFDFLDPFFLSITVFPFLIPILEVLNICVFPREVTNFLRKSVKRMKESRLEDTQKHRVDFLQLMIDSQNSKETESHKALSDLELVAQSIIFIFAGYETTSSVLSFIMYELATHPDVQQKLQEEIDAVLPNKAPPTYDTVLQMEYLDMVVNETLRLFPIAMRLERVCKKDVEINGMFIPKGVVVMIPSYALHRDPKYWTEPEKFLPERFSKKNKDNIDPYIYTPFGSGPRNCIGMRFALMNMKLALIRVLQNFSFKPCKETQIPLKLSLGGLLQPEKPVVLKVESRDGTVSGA
Cytochrome P450 2C9 (Homo sapiens), sequence (P11712 whole entry, looked up): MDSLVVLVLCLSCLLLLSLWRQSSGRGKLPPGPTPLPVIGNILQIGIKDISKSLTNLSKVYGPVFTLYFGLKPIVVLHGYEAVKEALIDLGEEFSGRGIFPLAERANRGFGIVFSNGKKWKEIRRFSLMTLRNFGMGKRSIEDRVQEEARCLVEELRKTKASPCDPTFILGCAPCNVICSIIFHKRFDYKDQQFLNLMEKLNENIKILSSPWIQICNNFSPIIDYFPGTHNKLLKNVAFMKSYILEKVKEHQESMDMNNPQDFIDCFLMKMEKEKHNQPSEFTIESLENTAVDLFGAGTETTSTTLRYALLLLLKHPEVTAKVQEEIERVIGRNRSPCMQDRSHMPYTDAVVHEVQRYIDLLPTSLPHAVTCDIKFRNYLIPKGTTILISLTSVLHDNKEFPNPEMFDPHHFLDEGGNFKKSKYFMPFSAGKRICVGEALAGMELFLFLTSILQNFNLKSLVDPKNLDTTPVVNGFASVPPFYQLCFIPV
Cytochrome P450 2D6 (Homo sapiens), sequence (P10635 whole entry, looked up): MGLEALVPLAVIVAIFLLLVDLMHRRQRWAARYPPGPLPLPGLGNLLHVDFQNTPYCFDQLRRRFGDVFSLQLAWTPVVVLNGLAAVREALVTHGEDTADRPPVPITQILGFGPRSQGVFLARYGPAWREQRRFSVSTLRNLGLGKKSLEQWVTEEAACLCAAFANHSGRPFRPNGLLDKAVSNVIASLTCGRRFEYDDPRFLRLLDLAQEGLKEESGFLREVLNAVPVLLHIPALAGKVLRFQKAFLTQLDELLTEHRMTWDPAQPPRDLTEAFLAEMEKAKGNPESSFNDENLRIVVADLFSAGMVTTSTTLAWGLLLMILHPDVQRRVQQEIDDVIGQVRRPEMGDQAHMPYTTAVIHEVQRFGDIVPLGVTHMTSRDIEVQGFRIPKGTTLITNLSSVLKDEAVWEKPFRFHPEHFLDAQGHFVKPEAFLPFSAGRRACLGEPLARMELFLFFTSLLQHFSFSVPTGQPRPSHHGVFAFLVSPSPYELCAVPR
Acetylcholinesterase (Homo sapiens), sequence (P22303 whole entry, looked up): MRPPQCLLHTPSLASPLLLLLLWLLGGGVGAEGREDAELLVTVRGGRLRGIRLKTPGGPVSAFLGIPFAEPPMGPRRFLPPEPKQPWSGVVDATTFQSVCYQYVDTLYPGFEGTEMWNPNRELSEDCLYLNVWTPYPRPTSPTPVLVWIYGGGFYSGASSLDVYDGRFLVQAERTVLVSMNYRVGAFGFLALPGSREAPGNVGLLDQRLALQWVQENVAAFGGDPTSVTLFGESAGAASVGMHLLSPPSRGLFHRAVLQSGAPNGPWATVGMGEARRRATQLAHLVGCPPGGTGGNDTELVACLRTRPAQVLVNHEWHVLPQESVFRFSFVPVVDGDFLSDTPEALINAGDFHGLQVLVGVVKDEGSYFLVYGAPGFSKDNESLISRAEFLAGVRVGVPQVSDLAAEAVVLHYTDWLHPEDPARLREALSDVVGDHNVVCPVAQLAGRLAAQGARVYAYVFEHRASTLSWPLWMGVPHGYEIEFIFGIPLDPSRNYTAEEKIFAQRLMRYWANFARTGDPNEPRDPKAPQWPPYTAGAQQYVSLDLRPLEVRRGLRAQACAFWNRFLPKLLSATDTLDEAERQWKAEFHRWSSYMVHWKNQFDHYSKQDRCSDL

On to `C[C@@H]1CC[C@@]2(OC1)O[C@H]1[C@@H](O)[C@H]3[C@@H]4CC[C@H]5C[C@@H](O[C@@H]6O[C@H](CO)[C@H](O[C@@H]7O[C@H](CO)[C@@H](O)[C@H](O[C@@H]8OC[C@@H](O)[C@H](O)[C@H]8O)[C@H]7O[C@@H]7O[C@H](CO)[C@@H](O)[C@H](O[C@@H]8O[C@H](CO)[C@@H](O)[C@H](O)[C@H]8O)[C@H]7O)[C@H](O)[C@H]6O)[C@H](O)C[C@]5(C)[C@H]4CC[C@]3(C)[C@H]1[C@@H]2C`, for which the Potency result in experiment [1], in experiment [2], in [3], in experiment [4], in experiment [5] and in experiment [6] was “inactive” throughout. In addition, in experiment [7], the Potency is 11.6 µM (active).
Turning to `Oc1ccc(I)cc1`, the Potency result in experiment [1], in experiment [8], in experiment [2] and in experiment [9] was “inactive” each time. The Potency in experiment [5] is 71 µM (active).
As for `CCCN(CCC)c1c([N+](=O)[O-])cc(S(N)(=O)=O)cc1[N+](=O)[O-]`, the Potency result in experiment [1] and in experiment [2] was “inactive” each time. Besides, the Potency in experiment [3] was 62.7 µM (active); in experiment [4], 37.9 µM (active); in experiment [5], 5.12 µM (active); in experiment [6], 51.2 µM (active); in experiment [9], 21.3 µM (active).
As to `O=S(=O)(c1ccc(Cl)cc1)c1ccc(Cl)cc1`, the Potency entry in experiment [1], in experiment [8] and in experiment [2] was “inactive” throughout. In addition, the Potency in experiment [4] is 0.161 µM (active); in experiment [7] it was 47.7 µM (active).
As to `N#CC(Cl)Cl`, the Potency entry in experiment [1], in experiment [8], in [2], in [7] and in experiment [9] was “inactive” throughout. Also, in experiment [6], the Potency is 61.6 µM (active).
For `CC(C)CC(C)Nc1ccc(Nc2ccccc2)cc1` (stereo not drawn), the Potency entry in experiment [1] and in [2] was “inactive” throughout. Moreover, the Potency in experiment [3] was 2.78 µM (active); in experiment [4] it was 0.698 µM (active); in [5], 3.5 µM (active); in experiment [6], 22.1 µM (active).
For `O=c1[nH]c2ccccc2n1C1CCN(CCCC(c2ccc(F)cc2)c2ccc(F)cc2)CC1`, the Potency result in [1], in [8], in experiment [2], in [6] and in [9] was “inactive” throughout.
Regarding `CCCN(CCC)CCc1c[nH]c2ccccc12`, the Potency entry in experiment [1], in [8] and in experiment [2] was “inactive” each time. The Potency in experiment [6] is 27.9 µM (active).
On to `C=CCC1=C(C)C(OC(=O)C2C(C=C(C)C)C2(C)C)CC1=O` (stereo not drawn), for which the Potency result in [1] and in experiment [2] was “inactive” in each case. Besides, the Potency in experiment [3] is 30 µM (active); in experiment [4], 1.69 µM (active); in experiment [5], 6.71 µM (active); in experiment [6], 25.9 µM (active); in experiment [7], 29.2 µM (active).
With `CC(=O)c1cc(C(C)(C)C)cc2c1CCC2(C)C`, the Potency result in experiment [1], in [8], in experiment [2], in [4] and in [9] was “inactive” each time. Also, the Potency in [6] is 31.7 µM (active).
As for `CC(C)(C)C(O)C(Oc1ccc(-c2ccccc2)cc1)n1cncn1` (stereo not drawn), the Potency result in experiment [1], in experiment [8], in [2] and in [7] was “inactive” throughout. Also, the figures for the Potency in experiment [5] and in experiment [9] were 10 µM (active) and 0.448 µM (active), respectively.
As to `COP(=O)(CCC(=O)NCO)OC`, the Potency result in experiment [1], in [8], in [2], in experiment [4], in experiment [7] and in experiment [9] was “inactive” throughout.
Consider `CC(C)(C)C(O)/C(=C\c1ccc(Cl)cc1Cl)n1cncn1` (stereo not drawn), for which the Potency entry in experiment [1] and in [2] was “inactive” in each case. Also, the Potency is 34.2 µM (active) in experiment [3]; 0.0342 µM (active) in experiment [4]; 4.83 µM (active) in [5]; 38.4 µM (active) in experiment [6]; 0.272 µM (active) in experiment [9].
`BrCC(Br)c1ccccc1` (stereo not drawn): the Potency entry in experiment [1], in experiment [8], in [2], in [7] and in experiment [9] was “inactive” in each case.
In the case of `CN(CCCC(=O)c1cccnc1)N=O`, the Potency result in [1], in experiment [8], in experiment [2], in experiment [4] and in experiment [7] was “inactive” each time. Moreover, the Potency in experiment [9] was 17.8 µM (active).
As to `O=C(CBr)c1ccc(O)cc1`, the Potency entry in [1], in experiment [8], in experiment [2], in experiment [5] and in experiment [7] was “inactive” each time. Besides, the Potency in [6] is 31.7 µM (active).
With `CCN(CC)c1c([N+](=O)[O-])cc(C(F)(F)F)c(N)c1[N+](=O)[O-]`, the Potency entry in experiment [1], in experiment [8], in experiment [2] and in experiment [7] was “inactive” each time. In [4], the Potency is 20 µM (active).
Consider `Clc1ccc(CSC(Cn2ccnc2)c2ccc(Cl)cc2Cl)cc1` (stereo not drawn), for which the Potency entry in experiment [8] and in [2] was “inactive” throughout.
For the molecule `Fc1ccc(Oc2ccnc3cc(Cl)cc(Cl)c23)cc1`, the Potency entry in experiment [8] and in experiment [2] was “inactive” in each case. The Potency in [3] is 35.6 µM (active); in experiment [4], 20 µM (active); in experiment [5], 31.7 µM (active); in [6], 0.71 µM (active); in experiment [7], 24.5 µM (active); in [9] it was 63.3 µM (active).
Turning to `CC(C)(C)OO`, the Potency result in [8], in [2], in experiment [3], in experiment [4], in [5] and in [7] was “inactive” in each case. Moreover, the Potency entry in [9] was “inactive”.
On to `N#CNC#N`, for which the Potency entry in [8], in experiment [2], in experiment [3], in [4], in experiment [6] and in experiment [7] was “inactive” throughout. In experiment [9], the Potency result is “inactive”.
`CCOP(=O)(NC(C)C)Oc1ccc(SC)c(C)c1` (stereo not drawn): the Potency is 15.9 µM (active) in experiment [8]; 71 µM (active) in [2]; 5.02 µM (active) in experiment [3]; 1.59 µM (active) in experiment [4]; 11.9 µM (active) in experiment [5]; 2.75 µM (active) in experiment [6]. Also, the Potency entry in experiment [7] is “inactive”.
Turning to `COP(=S)(OC)Oc1cc(Cl)c(Br)cc1Cl`, the Potency result in experiment [8], in [2] and in experiment [3] was “inactive” each time. Besides, the values for the Potency in experiment [4] and in experiment [5] were 17.8 µM (active) and 5.64 µM (active), respectively.
Consider `COC12CC[C@@]3(C[C@@H]1C(C)(O)C(C)(C)C)[C@H]1Cc4ccc(O)c5c4[C@@]3(CCN1CC1CC1)[C@H]2O5` (stereo partly drawn), for which the Potency result in [8], in experiment [2] and in experiment [6] was “inactive” throughout. The Potency in experiment [3] was 2.23 µM (active).
For `CN(C)CCc1c[nH]c2cccc(O)c12`, the Potency result in [1], in experiment [2] and in experiment [7] was “inactive” throughout. For the same molecule, the Potency in experiment [3] is 7.03 µM (active); in experiment [4], 19.8 µM (active); in experiment [5] it was 7.89 µM (active).
For `CN(C)C1CSSSC1`, the Potency result in experiment [8], in experiment [2] and in experiment [9] was “inactive” in each case. For the same molecule, the Potency in experiment [3] was 39.9 µM (active); in experiment [4] it was 35.6 µM (active); in experiment [5] it was 28.3 µM (active); in [6] it was 63.3 µM (active).
Turning to `CC(C)(COCC1CO1)COCC1CO1` (stereo not drawn), the Potency entry in experiment [8], in experiment [2], in experiment [3], in experiment [5] and in experiment [6] was “inactive” each time. The Potency in experiment [4] was 79.6 µM (active).
